Laboratory results taken from ChEMBL document CHEMBL1157539, “Thousands of chemical starting points for antimalarial lead identification” (Nature, 2010).

test system: Plasmodium falciparum; test: GSK_TCMDC: Inhibition of Plasmodium falciparum 3D7 in whole red blood cells, using parasite LDH activity as an index of growth. Test compounds present at 2uM; assay type: functional

| Structure (SMILES) | Inhibition [%] |
| --- | --- |
| CCCC(C)Nc1nc(C)cc(N[C@@H](CC(C)C)C(=O)NCCc2ccccc2)n1.O=C(O)C(F)(F)F (stereo not given in full) | 96 |
| Cc1c(CNCCCNc2cc(=O)c3ccccc3[nH]2)sc(C(F)=C(F)F)c1Br.Cl | 94 |
| COC(=O)CCn1c(C2CCN(CC3CCC(NC(=O)/C=C/c4ccc(Cl)c(Cl)c4)CC3)CC2)nc2ccccc21 (stereo not given) | 94 |
| COc1cccc2cc(C(=O)N[C@@H](CC(C)C)C(=O)N[C@H](C=NN3CCOC3=O)Cc3ccccc3)oc12 | 96 |
| COc1ccc(CN2C(=S)N(Cc3ccccc3)C(=O)C2CC(=O)Nc2ccccc2)cc1OC (stereo not given) | 96 |
| CC(C)COc1ccc(Cl)cc1Cc1ccc(-c2nc3ccc(C(F)(F)F)cc3[nH]2)o1 | 97 |
| CNC(=O)c1cnc(Nc2ccc(N3CCOCC3)cc2)nc1Nc1cccc(O)c1.O=C(O)C(F)(F)F | 90 |
| Cc1nc(-c2ccc(-c3ccc(C(=O)Nc4ccc(I)c(OCCN5CCCC5)c4)cc3)c(C)c2)no1.Cl | 95 |
| COc1ccc(CCNCCCCCCNCCc2ccc(-c3ccccc3)cc2)cc1OC.Cl | 99 |
| O=C(NCCCCN1CCC(c2ccc3c(c2OCCCO)CCCC3)CC1)c1ccc(-c2ccc(C(F)(F)F)cc2)cc1 | 83 |
| CN(C)CC(O)C(c1ccccc1)c1ccc(Cl)cc1.O=C(O)CCC(=O)O (stereo not given) | 99 |
| CN1CCCN(Cc2cccc(-c3cccc(NC(=O)c4ccc(C#N)cc4)c3)c2)CC1.O=C(O)C(F)(F)F | 89 |
| COc1cc2c(cc1OC)-c1cc(=Nc3c(C)cc(C)cc3C)n(C)c(=O)n1CC2.Cl | 92 |
| O=C(Nc1cc(C(F)(F)F)ccc1Cl)c1ccc(Cn2cc(Br)cn2)cc1 | 91 |
| CC(C)(C)c1nn(-c2ccccc2)c2[nH]c(=O)c(CNC3CCCCC3)cc12 | 83 |
| COc1ccc2nc3cc(Cl)ccc3c(Nc3ccc(O)c(CNC(C)C)c3)c2c1 | 100 |
| CC[C@H](C)CNC(=O)c1cncc(-c2cccc(CNC3Cc4ccccc4C3)c2)c1.O=C(O)C(F)(F)F | 100 |
| COc1ccc(CCN(C)CCCCc2ccc(NC(=O)c3cccc4c(=O)c5cc(F)ccc5sc34)cc2)cc1OC | 96 |
| Cc1ccc(Oc2ccc(CNc3nc(Nc4cccc(F)c4)nc(Nc4cccc(F)c4)n3)cc2)cc1 | 86 |
| CN(C)CCN(C)Cc1cccc(-c2ccc3c(Nc4ccc(F)cc4Cl)ccnc3c2)c1 | 100 |

| Structure (SMILES) | Inhibition [%] |
| --- | --- |
| CCCC(=O)NC(c1ccc(C)cc1)c1ccc2cccnc2c1O (stereo not given) | 88 |
| Cc1cc(N)c2cc(NC(=O)c3cccc(C(=O)Nc4ccc5nc(C)cc(N)c5c4)c3)ccc2n1.Cl | 94 |
| Cl.O=c1cc(NCCCNCc2scc(I)c2I)[nH]c2ccccc12 | 100 |
| O=C(Nc1cccc(CN2CCN(Cc3cccc(O)c3)CC2)c1)c1cc2ccccc2s1.O=C(O)C(F)(F)F | 86 |
| CC(C)(C)c1ccc(NC(=O)c2cccc(CN3CCCN(Cc4ccsc4)CC3)c2)cc1.O=C(O)C(F)(F)F | 96 |
| CN(C)c1ccc(N2C(N)=NC(N)=NC23CCCC3)cc1.Cl | 97 |
| Cc1cccc(C)c1CNc1ccnc2cc(Br)ccc12.Cl | 95 |
| CS(=O)(=O)CCNCc1cccc(-c2cc3c(Nc4ccc(OCc5ccccc5)cc4)ncnc3cn2)c1.Cl | 100 |
| NC1=NC(Cc2ccccc2)(c2ccncc2)C(=O)N1CCCc1ccccc1 (stereo not given) | 86 |
| CO/N=C(\C)c1ccc2c(c1)CCN(CCC1CCC(NC(=O)/C=C/c3ccc(F)cc3)CC1)CC2.Cl (stereo not given) | 95 |
| Cc1ccc(-n2cc(CNCCCn3ccnc3)c(-c3cccc(C)c3)n2)cc1 | 99 |
| COc1ccc(CN(C)CCOc2ccc(NC(=O)c3cccc4c(=O)cc(-c5ccccc5)[nH]c34)cc2)cc1OC | 98 |
| O=C(/C=C/c1ccc(Cl)c(Cl)c1)NCCCCCCN1CCCN(C(=O)Nc2ccc(Cl)c(C(F)(F)F)c2)CC1 | 100 |
| CC(=O)Nc1cccc(Nc2nccc(Nc3ccc(Oc4ccccc4)cc3)n2)c1.Cl | 100 |
| O=C(C1CC1c1ccccc1)N(Cc1ccc(-c2ccc(CNCCc3ccccc3)cc2)cc1)C1CCNCC1.O=C(O)C(F)(F)F (stereo not given) | 96 |
| c1ccc(-c2[nH]c3ccccc3c2CN2CCC(N3CCCCC3)CC2)nc1 | 100 |
| Cl.O=C(NCCCCN1CCC(c2ccc3c(c2OCCO)CCCC3)CC1)c1ccc2oc(-c3ccc(C(F)(F)F)cc3)cc2c1 | 93 |
| O=C(Nc1ccc(OC2CCN(Cc3ccsc3)C2)c(Cl)c1)c1ccsc1.O=C(O)C(F)(F)F (stereo not given) | 85 |
| CCOc1ccc(-c2nc(NC(=O)Cc3cccc(OC)c3)sc2C)cc1 | 97 |
| FC(F)(F)c1ccc2[nH]c(-c3ccc(-c4ccc(CN5CCN(c6ccncc6)CC5)cc4)cc3)nc2c1.O=C(O)C(F)(F)F | 100 |
